# This is a sample that favours compounds with a hit; in the whole collection about 3.3% have one here.
# eIF4E-4G inh = eIF4E–eIF4G protein interaction inhibitors, primary screen, biochemical, uHTS, TR-FRET, eIF4GI fragment; Eukaryotic translation initiation factor 4E (Mus musculus) + Eukaryotic translation …; TR-FRET eIF4E-eIF4GI(517-606) binding, 2 h; inhibition, % at 21.7 µM; actives 0.37% (n = 220,000)
# Mcl1-Noxa inh = Mcl-1/Noxa binding inhibitors, primary screen, biochemical, TR-FRET, 1536-well | inhibition, % at 21.7 µM | TR-FRET Mcl-1/Noxa peptide binding, 2 h | Induced myeloid leukemia cell differentiation protein Mcl-1 (Homo sapiens), Q07820 | actives 1.5% (n = 220,000) | AID 1022, 2008;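 active means compounds that cut the protein-peptide binding signal by more than 50% relative to plate controls in a single-dose test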;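 further: His-tagged Mcl-1 with rhodamine Noxa BH3 peptide and terbium anti-His antibody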
# 14-3-3 Bad inh = inhibitors of 14-3-3 zeta/Bad binding, primary screen, biochemical, TR-FRET, bovine 14-3-3 zeta. 14-3-3 protein zeta/delta (Bos taurus), P63103. TR-FRET 14-3-3zeta/Dy647-pBad peptide displacement, 1 h. inhibition, % at 21.7 µM. actives 0.71% (n = 220,000);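 active means inhibition above about 70%, limit read from the data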
# Mcl1 Bid PPI = Mcl-1/Bid binding inhibitors, primary screen, biochemical, TR-FRET, 1536-well | Induced myeloid leukemia cell differentiation protein Mcl-1 (Homo sapiens), Q07820 | inhibition, % at 21.7 µM | AID 1021, 2008 | actives 0.97% (n = 220,000) | TR-FRET Mcl-1/Bid-Dy647 peptide binding;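 active means compounds that cut the binding signal by more than half at the single screening dose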;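 further: His-tagged Mcl-1 with europium anti-His antibody binding Bid BH3 peptide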
# NCF1 inh = p47phox/p22phox peptide binding inhibitors, primary screen, biochemical, uHTS, NADPH oxidase regulatory subunit. Neutrophil cytosol factor 1 (Homo sapiens), P14598. fluorescence polarization, 2 h. inhibition, % at 24.7 µM. actives 0.53% (n = 220,000)
# Bim-Mcl-1 = inhibitors of Bim peptide binding to Mcl-1, primary screen, biochemical, bead-based flow cytometry, multiplex; Bim peptide-Mcl-1 binding; actives 0.1% (n = 190,000); Induced myeloid leukemia cell differentiation protein Mcl-1 (Homo sapiens), Q07820; inhibition, % at 10 µM; in the data active means inhibition above about 40%
# A number is an active result; n = inactive; x = not tested or not shown.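 How the source made its calls, unless noted: active means inhibition above about 30% (limit read from the data); inactive means the rest.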
SMILES,eIF4E-4G inh,Mcl1-Noxa inh,14-3-3 Bad inh,Mcl1 Bid PPI,NCF1 inh,Bim-Mcl-1
CCOc1ccc(-c2ccc(/C=C3/C(=N)N4C(C)=CSC4=NC3=O)o2)c([N+](=O)[O-])c1,n,66,n,68,n,n
O=C(NNS(=O)(=O)c1ccc2ccccc2c1)c1cccnc1,n,n,n,n,n,n
O=C(Cc1ccc(S(=O)(=O)N2CCOCC2)s1)Nc1nc2c(s1)CCCC2,n,70.9,n,n,n,n
CCOc1cc(/C=C2/C(=N)N3C=CSC3=NC2=O)ccc1OCCCOc1ccccc1C,n,n,n,57,n,n
COC(=O)N/N=C\c1cccc(OC(=O)c2cccs2)c1,n,n,n,n,n,n
COc1ccc(-c2ccc(C(c3c(C)[nH][nH]c3=O)c3c(C)[nH][nH]c3=O)o2)c([N+](=O)[O-])c1,n,n,n,n,42.5,n
CC(=O)Nc1ccc(S(=O)(=O)NC2(C(F)(F)F)C(=O)Nc3c2c(=O)[nH]c(=O)n3Cc2cccnc2)cc1 (centres undefined),n,56,n,n,n,n
CC(=O)Nc1ccc(S(=O)(=O)NC2(C(F)(F)F)C(=O)Nc3c2c(=O)n(C)c(=O)n3C)cc1 (centres undefined),n,52,n,n,n,n
Cc1nn(Cc2cccc(C(=O)Nc3ccn(Cc4c(F)c(F)cc(F)c4F)n3)c2)c(C)c1[N+](=O)[O-],n,n,n,n,n,n
Cc1nnc2n(c1=O)N=C(c1ccc(Cl)cc1)CS2,n,n,n,n,n,n
Cc1c(N/C(=N/S(=O)(=O)c2ccc(Cl)cc2)c2ccccc2)c(=O)n(-c2ccccc2)n1C,n,n,n,n,n,n
O=C(N[C@@H](Cc1ccccc1)C(=O)O)c1ccncc1,n,n,n,94.4,n,n
C/C(=N/NC(=O)CNC(=O)c1cccnc1)c1ccc([N+](=O)[O-])cc1,n,72.9,n,n,n,n
Cc1c(C)c(C)c(CO/N=C/c2cccs2)c(C)c1C,n,n,n,n,n,x
COc1ccccc1CNC(=O)/C=C/c1ccc(Br)o1,n,70,n,n,n,n
COc1ccc(CCNC(=O)C/C(C)=N/NC(=O)c2ccc(N)cc2)cc1OC,x,n,x,n,81.3,n
COc1ccc2c(c1)c(=O)oc1cc3oc(C)c(C)c3cc12,n,55.8,n,66.7,n,n
COc1ccc(/C=N/NC(=O)c2ccc(O)cc2O)cc1CSc1ccccn1,n,98.2,n,n,n,n
CCC(C)(C)n1nnnc1CN(Cc1ccc(Cl)cc1)Cc1ccco1,n,n,n,57,n,n
CC(/C=C/C=C/c1ccccc1)=N/NC(=O)c1ccc2c(c1)OCCO2,n,n,n,n,n,x
Cc1ccc(C(=O)OCC(=O)c2cc(C)n(CC3CCCO3)c2C)cc1 (centres undefined),n,n,n,n,59,n
O=C(COC(=O)c1c(F)cccc1F)c1ccc[nH]1,n,n,n,n,n,x
Cc1nn(CC(=O)N/N=C/c2ccc3c(c2)OCO3)c(C)c1Br,n,n,80,n,n,n
O=C1NCCCCC1NS(=O)(=O)c1ccc(F)c(F)c1 (centres undefined),n,n,n,n,n,x
CN(C)c1ccc(NC(=O)Nc2csc3ccccc23)cc1,n,57,n,n,n,x
SMILES,eIF4E-4G inh,Mcl1-Noxa inh,14-3-3 Bad inh,Mcl1 Bid PPI,NCF1 inh,Bim-Mcl-1
O=C(O)C1CCCCC1C(=O)NCCCn1ccnc1 (centres undefined),n,n,n,n,36,n
CCOc1ccc(N/C=C/C(=O)c2ccccc2)c([N+](=O)[O-])c1,n,n,n,n,31,n
CCOC(=O)c1ccc(NC(=O)c2nc[nH]c2C(=O)N[C@@H](CC(C)C)C(=O)OCc2ccccc2)cc1,n,n,n,n,n,x
CC(=O)Nc1ccc(S(=O)(=O)NC2(C(F)(F)F)C(=O)Nc3c2c(=O)[nH]c(=O)n3C)cc1 (centres undefined),n,n,n,n,n,n
Cc1cc(C)n(-c2ccc(C(=O)Nc3ccc(C)c(S(=O)(=O)N4CCOCC4)c3)cc2)n1,n,n,n,n,n,x
O=C(NCc1ccccn1)C(=O)Nc1nc(C23CC4CC(CC(C4)C2)C3)cs1,n,n,n,n,n,n
Cc1nc(NC(=O)/C=C/c2ccco2)sc1C,n,57.7,n,n,n,n
C/C(=N\NC(=O)COc1ccc(C(C)(C)C)cc1)c1ccc(OC(F)F)cc1,n,n,n,n,n,n
Clc1ccc(N/N=C/c2ccncc2)cc1Cl,n,51,n,n,n,n
CCc1ccc(CN2CCN(C(=O)c3cccc(OC)c3OC)CC2)cc1,n,n,n,n,n,n
Fc1ccc(N/N=C/c2ccncc2)c(F)c1,n,n,n,n,n,n
O=C1NCCN1c1ccc(CN2CCN(C3CCCCC3)C(CCO)C2)cc1 (centres undefined),n,n,n,n,64.0,n
CC(C)S(=O)(=O)c1cnc(-c2ccccn2)nc1N,n,n,n,n,n,x
COc1cccc(NC(=O)C(NCC(C)(C)CN(C)C)c2ccccc2)c1 (centres undefined),n,n,70.3,n,n,n
Cc1ccc(C(C)C)c(OCc2ccc(C(=O)N/N=C/c3ccc(O)cc3O)cc2)c1,n,86.3,n,51.6,n,n
Cc1c(NC(=O)C(C)OC(=O)CCC2CCCC2)c(=O)n(-c2ccccc2)n1C (centres undefined),n,n,n,n,n,n
COc1ccc(CN2CCN(C(=O)CC(C)C)CC2)c(OC)c1OC,77.2,n,73.0,n,n,n
Cc1[nH]n(C(N)=S)c(=O)c1N=Nc1ccc(S(=O)(=O)N2CCCCCC2)cc1,n,n,n,n,n,51
O=C(NCc1cccnc1)/C(=C\c1ccc(-c2ccc(Cl)c(Cl)c2)o1)S(=O)(=O)c1ccccc1,n,n,n,54.7,n,n
Cc1ccc2occ(CN3CCN(c4ccccc4)CC3)c(=O)c2c1,n,n,n,n,n,n
CC(C)=CCN1CCN(Cc2cc(C(C)C)n[nH]2)CC1CCO (centres undefined),n,n,n,n,n,n
Cc1nn(-c2ccc(C(=O)O)cc2)c(C)c1Cl,n,n,n,n,n,n
COc1ccc(-c2c([C@H]3[C@H]4C=CC[C@@H](C)[C@@H]4C(=O)N3Cc3ccccc3)ccc3ccccc23)cc1OC,n,n,n,n,n,x
CC(C)(C)/C(O)=C(/C#N)c1nc2ccccc2[nH]1,n,n,n,n,n,n
O=C1NC(=NCc2ccccc2)S/C1=C/c1ccc(O)cc1,n,n,n,n,n,n
Cc1cc(OCC(=O)N2CCOCC2)ccc1[N+](=O)[O-],n,n,n,n,n,x
CN1CCN(c2cc3c(c4c2[nH]c2ccccc24)C(=O)CC(C)(C)C3)CC1,n,54.3,n,n,n,n
CCCOC(=O)C1[C@H]2C(=O)N(CCCOC)C[C@]23C=C[C@H]1O3 (some centres undefined),n,59,n,n,n,n
Cc1ccccc1-n1c([C@@H]2C[C@H]2c2ccccc2)n[nH]c1=S,n,n,n,n,n,x
